# Inconclusive results are not listed. A call without a number means that no potency is given here. The source made the active and inactive calls. Calls follow the shape of the dose curve; as a rule, active = well fitted inhibition curve with a large enough effect; inconclusive = small, poorly fitted or top-dose-only effect; inactive = no such curve, though single readings can be large or run the other way.
# Target: Retinaldehyde dehydrogenase 3 (Homo sapiens) (UniProt P47895)
# Assay: qHTS for Inhibitors of the Aldehyde Dehydrogenase Family (ALDH1A3) Confirmatory screens (AID 2061311); also: nearly all actives have a fitted effect of over 60% in size
# Conditions: ALDH inhibition qHTS; series mostly up to 46 µM
# Potency is read from the fitted curve at half-maximal effect.
row,SMILES,Potency
1,CCc1cccc(C)c1NC(=O)CSc1nc2ccncc2[nH]1,inactive
2,COc1cccc(CCC(=O)NCc2nnc3c(-c4nc(C)no4)cccn23)c1,inactive
3,Cc1cccc(-c2cccc(CN)c2)c1,inactive
4,COc1ccc(C(=O)NCc2nnc3ccc(-c4ccccc4)nn23)c(C)c1,inactive
5,COc1ccc(C)cc1NC(=O)N1CCC(OC2CCN(Cc3ccccc3)CC2)CC1,inactive
6,CC(=O)Nc1ccc(CN2CCCC(N3CCN(c4ccccc4)CC3)C2)cc1 (stereo not drawn),inactive
7,Cc1ccc(-n2c(=O)c3c(cnn3C)n(CC(=O)Nc3cccc(Cl)c3)c2=O)cc1,inactive
8,COc1cc(CNC(=O)c2ccc(NC(=O)N3CCCCc4ccccc43)cc2)cc(OC)c1OC,inactive
9,CCOc1ccc(CCNC(=O)c2cc3sccc3n2CC)cc1OCC,inactive
10,COCCn1c(CNC(=O)c2cc([N+](=O)[O-])ccc2Cl)nc2cccnc21,inactive
11,CCOc1ccc(NC(=O)N2CCC(CC(=O)NCc3ccccc3)C2)cc1 (stereo not drawn),inactive
12,O=C(Cn1c(=O)n(Cc2cccs2)c(=O)c2cccnc21)Nc1ccccc1F,inactive
13,O=S(=O)(c1ccccc1)c1nnn2c1nc(NC1CCCC1)c1ccccc12,inactive
14,Cn1ccc(Nc2ccc3nnc(-c4ccccn4)n3n2)n1,inactive
15,Cc1noc(C)c1-c1cnc(Nc2ccc(F)c(Cl)c2)c2c1CCO2,31.6 µM (active)
16,Fc1cccc(Cc2noc(-c3nc(-c4ccccc4)no3)n2)c1,inactive
17,CN1Cc2nc(Nc3ccc(C(F)(F)F)cc3)ccc2OCC1=O,15.8 µM (active)
18,COc1ccc(OC)c(-c2cc(-c3cccs3)nc3c(C)noc23)c1,12.6 µM (active)

# Source: PubChem BioAssay (NCATS)
